Screens as filed in PubChem BioAssay.
Rows were chosen to be rich in hits. Some 4.6% of all compounds tested hit in one or more screens of this group.
ADAM17 inh – ADAM17 inhibition, QFRET primary screen | 370,000 compounds, 0.83% hits | AID 720648 | P78536 | inhibition, % at 6.95 µM | recombinant ADAM17, EDANS/DABCYL FRET peptide cleavage;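 active = inhibition above the mean of compounds lying between control limits plus 3 SD, set per campaign, cut at about 8.5% in these data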;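 also: 0% = DMSO-only wells as the low control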
Target sequence (P78536 215-824 limits assumed): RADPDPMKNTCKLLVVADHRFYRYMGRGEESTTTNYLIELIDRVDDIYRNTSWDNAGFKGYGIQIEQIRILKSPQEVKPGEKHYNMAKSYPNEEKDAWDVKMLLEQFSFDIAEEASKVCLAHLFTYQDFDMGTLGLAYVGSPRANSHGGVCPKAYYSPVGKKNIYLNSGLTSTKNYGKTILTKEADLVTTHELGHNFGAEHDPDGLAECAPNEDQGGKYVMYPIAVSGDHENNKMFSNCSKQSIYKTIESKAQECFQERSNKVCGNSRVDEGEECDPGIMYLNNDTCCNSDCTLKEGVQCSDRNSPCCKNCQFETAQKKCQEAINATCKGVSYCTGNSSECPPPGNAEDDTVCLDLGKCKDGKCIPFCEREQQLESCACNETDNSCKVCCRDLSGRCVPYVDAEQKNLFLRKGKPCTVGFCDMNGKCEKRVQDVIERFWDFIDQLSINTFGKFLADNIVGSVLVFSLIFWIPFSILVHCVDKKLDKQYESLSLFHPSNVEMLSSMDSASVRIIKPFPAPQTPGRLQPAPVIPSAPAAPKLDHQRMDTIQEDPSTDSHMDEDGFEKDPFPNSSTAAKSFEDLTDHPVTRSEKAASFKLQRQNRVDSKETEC
ADAM10 inh – inhibits human ADAM10; inhibition, % at 7 µM; AID 720582; recombinant ADAM10, EDANS/DABCYL FRET peptide cleavage, 3 h; 370,000 compounds, 0.62% hits; O14672;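 active = inhibition above a per-campaign cutoff equal to the mean of compounds falling between control-based bounds plus 3 SD, cut at about 20% in these data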;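 also: 0% = DMSO wells while the 100% control is not disclosed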
FAS TE block – blocks the thioesterase domain of human fatty acid synthase | P49327 | recombinant FAS-TE, OMFH fluorogenic substrate, fluorescence endpoint | inhibition, % at 15 µM | 360,000 compounds, 0.67% hits;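 active = compounds whose normalised, plate-corrected inhibition of enzyme fluorescence in the single-dose primary screen is 50% or more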;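 also: 0% = DMSO with enzyme and 100% = substrate without enzyme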
proKLK7 act – activators of human kallikrein-7 zymogen | P49862 | purified proKLK7, EDANS-DABCYL substrate fluorescence; 100% is mature enzyme control, 0% vehicle | activation, % at 7 µM | 370,000 compounds, 0.9% hits;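 active = activation above the mean of all tested compounds plus 3 SD, computed per campaign excluding outliers beyond control limits, cut at about 13% in these data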
GRIN3A LBD mod – modulates the human NR3A ligand-binding domain | 340,000 compounds, 2.5% hits | Tm shift relative to glycine control, % at 25 µM | NR3A LBD differential scanning fluorimetry, Tm shift; 0% = protein alone, 100% = glycine-bound protein | AID 1259313;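 active = melting temperature shift of at least 10% of the positive control shift, at one fixed dose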
FAS-TE conf – FAS thioesterase (human) inhibition, confirmation; shares compounds with FAS TE block; recombinant FAS-TE, OMFH fluorogenic substrate, fluorescence; inhibition, % at 15 µM; 2,300 compounds, 45% hits; AID 624325;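 active = compounds inhibiting the enzyme by at least 50% at 15 µM in any one of the replicates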;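 also: 0% = enzyme with DMSO only and 100% = wells lacking enzyme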
* hit, by the source's call; . = not tested or not shown.

SMILES	ADAM17 inh	ADAM10 inh	FAS TE block	proKLK7 act	GRIN3A LBD mod	FAS-TE conf
COc1cc2ncc(S(=O)(=O)c3ccccc3)c(N3CCCC(C)C3)c2cc1OC (stereo unspecified)	2.1	3.5	78.5*	-0.8	14.8*	70.8*
CC(=O)[C@@H]1[C@@H]2C(=O)N(c3ccc(F)c(Cl)c3)C(=O)[C@@H]2C2c3ccccc3C=CN21 (stereo partly specified)	-2.9	-10.9	.	-2.7	.	.
O=C(COC(=O)CCc1c[nH]c2ccccc12)Nc1cc([N+](=O)[O-])ccc1Cl	-0.6	-0.2	56.1*	-0.7	0.8	55.5*
COc1cc(/C=C2\SC(=S)N(C(Cc3ccccc3)C(=O)O)C2=O)ccc1O (stereo unspecified)	-2.0	-3.5	-1.5	0.6	-0.8	.
O=c1c(S(=O)(=O)c2ccc(Cl)cc2)cn(Cc2cccc(F)c2)c2ccc(F)cc12	0.3	-7.4	69.7*	-0.4	0.3	31.9
Cn1cnnc1Sc1cc(N2CCN(S(=O)(=O)c3ccc4ccccc4c3)CC2)ccc1[N+](=O)[O-]	4.4	7.0	63.5*	0.0	-17.2	-4.1
O=C(O)CCC(=O)OC1CC2CCC1C2 (stereo unspecified)	3.1	7.3	-2.7	-0.1	-0.3	.
COc1ccc(N2C(=O)C3[C@@H](C2=O)C2(Cl)C(Cl)=C(Cl)C3(Cl)C2(OC)OC)cc1 (stereo partly specified)	0.7	4.5	4.7	0.1	-11.0	.
O=C(O)c1ccccc1NS(=O)(=O)c1ccc(NN=Cc2ccc(F)cc2)c([N+](=O)[O-])c1	.	.	57.1*	.	12.4*	70.9*
CC1CCCN(S(=O)(=O)c2ccc(NC(=O)Cc3ccc(S(=O)(=O)N4CCOCC4)s3)cc2)C1 (stereo unspecified)	3.1	13.4	61.0*	0.1	2.0	27.6*
CCOC(=O)c1ccc(Nc2nc(N3CCOCC3)nc(N3CCOCC3)n2)cc1	-2.7	-9.5	50.8*	0.2	-0.2	13.5
COC(=O)N1C(=O)[C@](c2ccccc2)(C2CCCCC2)N1C(=O)OC	3.2	-4.4	79.8*	-0.3	-1.3	94.7*
COc1ccc(C#Cc2c(-c3ccccc3OC)oc3ccccc23)cc1	-6.2	-19.9	.	-0.7	.	.
COc1ccccc1C(=O)NC1CCCCN(Cc2cccc(Cl)c2)C1=O (stereo unspecified)	-0.1	1.1	.	0.5	.	.
COc1ccc2[nH]c3c(c2c1)CCN1C(=O)C(CC(=O)NCCC2=CCCCC2)C[C@H](C(=O)N2CCOCC2)[C@@]31CCC1CCCC1 (stereo partly specified)	-2.8	-1.3	67.0*	1.1	0.2	69.5*
O=C(COC(=O)c1cc([N+](=O)[O-])ccc1N1CCOCC1)NC1CCCCC1	2.1	-0.8	91.5*	0.2	1.0	91.2*
NNC(=O)CSc1ncc(-c2ccccc2)[nH]1	-4.5	-5.6	-5.2	0.0	-1.0	.
COCCCNC(=O)C[C@H]1C[C@@]2(C(=O)OC)C(=C[C@H](C(C)C)O[C@@H]2C2CC2)N(CCc2ccc(OC)c(OC)c2)C1=O	2.5	2.6	.	-0.5	.	.
Cc1ccc(S(=O)(=O)N2C[C@H]3[C@H]4C(=O)N(C5CCCCC5)C(=O)[C@H]4CC(=O)[C@H]3[C@@H]2c2ccccc2F)cc1	4.1	10.0	15.4	0.6	.	.
CCCCOc1ccc(S(=O)(=O)N2CCN(c3ccc(N4CCN(CC)CC4)nn3)CC2)cc1	-19.9	-78.0	59.8*	-1.7	1.2	29.2
COc1ccc(NC(=O)OC[C@@H]2CSCCS(=O)(=O)N2)cc1	-5.3	-13.2	.	-0.4	.	.
CC1=C(c2ccccc2)C(=O)C(C)(C)CC1=O	1.1	-8.4	.	-0.3	.	.
Cc1ccccc1C(=O)N(Cc1ccccn1)CC1CCCO1 (stereo unspecified)	-0.2	-1.9	.	0.2	.	.
O=C(CSc1nc2ccccc2n1S(=O)(=O)c1cccc([N+](=O)[O-])c1)NCCc1ccccc1	-1.8	4.5	76.1*	0.5	-3.5	69.1*
N#Cc1ccccc1Sc1ccccc1C(=O)Nc1ccc2ccccc2c1	8.6*	17.1	59.5*	-4.9	1.0	37.5
SMILES	ADAM17 inh	ADAM10 inh	FAS TE block	proKLK7 act	GRIN3A LBD mod	FAS-TE conf
c1ccc(-c2ccccc2C2Cc3nnccc3CN2)cc1 (stereo unspecified)	-1.3	-6.8	.	0.0	.	.
O=C(COC(=O)c1cc([N+](=O)[O-])ccc1NCCO)c1ccccc1	6.1	9.8	59.3*	-0.1	-19.7	67.8*
Cc1ccc(S(=O)(=O)N2C[C@H]3[C@H]4C(=O)N(C5CCCCC5)C(=O)[C@H]4CC(=O)[C@H]3[C@@H]2c2cccc3ccccc23)cc1	-3.2	4.5	97.4*	0.2	.	9.6
O=[N+]([O-])c1ccc(N2CCN(S(=O)(=O)c3ccc4ccccc4c3)CC2)cc1NCC1CCCO1 (stereo unspecified)	1.9	2.8	51.0*	0.8	-1.0	1.6
Cc1ccc(CN2C(=O)C(=O)N(CC(N)=O)C2=O)cc1	-6.9	7.6	-6.7	0.7	-2.3	.
CN1C(=O)/C(=C\c2cc(N=Nc3ccccc3)ccc2O)SC1=S	2.2	7.4	65.9*	-0.6	-1.7	37.7*
Cc1ccc(C)c(CN2C(=O)c3ccccc3S(=O)(=O)c3ccc(C(=O)N4CCN(C)CC4)cc32)c1	-2.0	5.0	2.2	0.4	-0.8	.
CC(C)CCNC(=O)CSc1nc2c(c(=O)[nH]1)CCC2	0.0	3.7	.	.	.	.
COc1ccccc1NS(=O)(=O)c1ccc(N/N=C/C=C/c2ccccc2[N+](=O)[O-])c([N+](=O)[O-])c1	0.5	-1.4	60.6*	0.1	-6.4	-0.4
N#CC(CCc1ccccc1[N+](=O)[O-])(CCc1ccccc1[N+](=O)[O-])C(N)=O	2.4	-0.4	51.9*	0.0	4.0	46.6*
COc1ccc(-c2ccc(N3C(c4cc(OC)cc(OC)c4)=Cc4ccc(OC)cc4C3CC(C)=O)cc2)cc1 (stereo unspecified)	-2.3	-10.4	16.8	-0.2	.	.
O=C(/C=C/c1cccc([N+](=O)[O-])c1)N1CCN(c2ccccc2F)CC1	2.0	-0.9	56.3*	0.2	-2.6	42.1*
O=C(COc1ccc(Cl)cc1)Nc1ccccc1Cl	-2.1	5.0	11.1	0.4	2.2	.
CCCCC#CC(CC)NCc1ccc(OC)cc1OC (stereo unspecified)	1.3	5.6	.	.	.	.
Cc1csc2c(=O)sc(NC(=O)c3ccc(F)cc3Cl)nc12	-2.9	11.2	84.0*	0.5	-4.1	4.0
